Results reported in PubChem BioAssay (NCI).
This is part of a sample that, as a whole, favours compounds with a hit. Of some 79,000 tested, about 15% had one in any assay. Rule as the data show it: active = growth inhibition above about 70%; inactive = the rest.

Columns and labels:
[1] = NCI Yeast Anticancer Drug Screen. Data for the rad50 strain (AID 155);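 also: 0% = growth of vehicle-only cultures of the same strain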; conditions: S. cerevisiae rad50 strain growth inhibition; at 50.0 µM; hits give high values
Method in brief: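 Vehicle-treated cultures provide the reference for the growth inhibition reported for compound-exposed, repair-deficient yeast.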

[2] = NCI Yeast Anticancer Drug Screen. Data for the mec2-1 strain (AID 157); conditions: S. cerevisiae mec2-1 strain, at 50.0 µM, hits give high values
Method in brief: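 Cells of the genetically defined mec2-1 yeast strain are incubated with test compound. Inhibition of growth is calculated against vehicle-treated controls.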

[3] = NCI Yeast Anticancer Drug Screen. Data for the sgs1 mgt1 strain (AID 161);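 also: 0% = growth of cultures given vehicle only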; conditions: S. cerevisiae sgs1 mgt1 strain, at 50.0 µM, hits give high values
Method in brief: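 Mutant yeast exposed to compound; growth scored against vehicle-only wells.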

[4] = NCI Yeast Anticancer Drug Screen. Data for the cln2 rad14 strain (AID 165);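 also: 0% = growth equal to vehicle treated cultures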; conditions: S. cerevisiae cln2 rad14 strain, at 50.0 µM, hits give high values
Method in brief: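 The screen exposed genetically defined yeast (cln2 rad14) to test compounds and scored growth inhibition relative to vehicle-treated controls.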

[5] = NCI Yeast Anticancer Drug Screen. Data for the bub3 strain (AID 167); conditions: S. cerevisiae bub3 mutant strain, at 50.0 µM, hits give high values
Method in brief: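 Mutant yeast screening strain plus compound; vehicle-treated cultures serve as the 0% inhibition reference.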

[6] = NCI Yeast Anticancer Drug Screen. Data for the mlh1 rad18 strain (AID 175); conditions: S. cerevisiae mlh1 rad18 strain growth inhibition; at 50.0 µM; hits give high values
Method in brief: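 Compound-treated yeast growth, normalised to vehicle controls. Strain bears defined DNA repair mutations.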

Measured: growth inhibition

COC(=O)C(C)S(=O)(=O)O (stereo not given)
inactive: [1] -12.2% | [2] -2.5% | [3] 9.35% | [4] -80.5% | [5] 2.9% | [6] 0.3%

Cc1cn(C2OC(CO[Si](C)(C)C(C)(C)C)C(N(C)O[Si](C)(C)C(C)(C)C)C2[Se]c2ccccc2)c(=O)[nH]c1=O (stereo not given)
inactive: [1] -15.5% | [2] -3.1% | [3] 0.5% | [4] -8.65% | [5] -9.85% | [6] -15.2%

CC1=CC(OC2CCCCO2)CC(C)(C)C1 (stereo not given)
inactive: [1] -5.2% | [2] -3% | [3] -11% | [4] -16.4% | [5] 0.05% | [6] -5.15%

CNC(=O)c1ccccc1Cl
inactive: [1] -0.55% | [2] 6.9% | [3] 10.8% | [4] 4.65% | [5] 3.9% | [6] 19.2%

c1ccc(N=C(N2CCCC2)N(CCN2CCCC2)c2ccccc2)cc1
inactive: [1] -39.4% | [2] -58.1% | [3] -36.4% | [4] 1.35% | [5] -14.2% | [6] -28.2%

Cc1ccc2nccc(C)c2c1
inactive: [1] -27.8% | [2] -45.1% | [3] -19.6% | [4] -14.7% | [5] -27.6% | [6] -7.8%

CN1C(=O)C2CC(=O)N(Cc3ccccc3)C(=O)C2C1=O (stereo not given)
inactive: [1] 0.5% | [2] -16.1% | [3] -1.05% | [4] 9.3% | [5] -5.4% | [6] -1.35%

CC(=O)OC(C)C(=O)C1c2cccc(O)c2C(=O)c2c(O)cc(C)cc21 (stereo not given)
inactive: [1] 35.6% | [2] 19.1% | [3] 19.9% | [4] 31.4% | [5] 23.9% | [6] 26.6%

O=S(=O)(O)c1cccc2c1oc1ccccc12
inactive: [1] 8.85% | [2] -37.4% | [3] -3.75% | [4] 19% | [5] -10.1% | [6] -19%

Fc1ccc(F)c(C(Nc2nncs2)Nc2nncs2)c1
inactive: [1] 7.3% | [2] -8.75% | [3] 7.75% | [4] 2.4% | [5] 8.45% | [6] 7.85%

CCOC(=O)NN(C(=O)OCC)C(C)(C)C(C)=O
inactive: [1] 7.3% | [2] 5.35% | [3] 5.15% | [4] -29.2% | [5] 17.8% | [6] 12.1%

COc1ccc(C(Cl)=C(c2ccc(OCCN(C)C)cc2)c2ccc(OCCN(C)C)cc2)cc1
inactive: [1] 29.7% | [2] 15.6% | [3] 40.1% | [4] 28.8% | [5] 28.4% | [6] 20.1%

O=C(CCN1CCCC1)Nc1ccc2sc3ccccc3c(=O)c2n1
inactive: [1] 38.5% | [2] -61.8% | [3] 8.75% | [4] 9.7% | [5] 16.6% | [6] 10.6%

O=C1c2ccccc2C2(O)Nc3cc(O)ccc3C12O (stereo not given)
inactive: [1] -24.6% | [2] -23.1% | [3] -15.1% | [4] -14.1% | [5] -11.8% | [6] -19.6%

CN1CC(=O)N(C(=O)c2ccccc2)C1=N
inactive: [1] -6.6% | [2] -17.2% | [3] -6.4% | [4] -17.9% | [5] -2.15% | [6] 9.55%

O=C(N/N=C\c1ccncc1)Nc1ccc(N=Nc2ccccc2)cc1
inactive: [1] 13.2% | [2] 6.05% | [3] 17.6% | [4] -2.6% | [5] 5.9% | [6] 19.6%

C[N+]1(C)CCN(S(=O)(=O)c2ccccc2)c2ccccc21
inactive: [1] -10.1% | [2] -13.4% | [3] -4.35% | [4] -7.95% | [5] -19.6% | [6] -18.4%

O=C(O)C1CCc2ccccc2C1 (stereo not given)
inactive: [1] 15.4% | [2] 4.05% | [3] 9.85% | [4] -0.45% | [5] -2.4% | [6] 2.95%

CN(C)C12CCC(c3ccccc31)c1ccccc12
inactive: [1] 29.8% | [2] 20.8% | [3] 27.4% | [4] 8.6% | [5] 36.5% | [6] 4.25%

COc1cccc(C2c3cc4c(cc3OC(N3CCCC3)C2C)OCO4)c1OC (stereo not given)
inactive: [1] 24.8% | [2] 17.6% | [3] -9.65% | [4] 1% | [5] 11.4% | [6] 29.9%

OCC(O)C(O)C(O)C(O)C(OCc1ccccc1)OCc1ccccc1 (stereo not given)
inactive: [1] 11.3% | [2] 7.55% | [3] -23.6% | [4] -12.7% | [5] 5.1% | [6] 9.85%

CCCCCCCC(CCCCCCC)C(=O)OCCO
inactive: [1] -7.4% | [2] -7.9% | [3] 3.7% | [4] -21.8% | [5] -4.95% | [6] -5.6%

Cc1cc(N(CCC#N)CCC#N)ccc1C=Nc1ccc(C(=O)NN2C(=O)/C(=C/c3ccc(N(CCC#N)CCC#N)cc3)N=C2c2cc([N+](=O)[O-])ccc2Cl)cc1
inactive: [1] 17.9% | [2] 10.1% | [3] 2.6% | [4] 24% | [5] 4.7% | [6] 7.8%

COc1cc2c3cc1Oc1c(O)c(OC)cc4c1C(Cc1ccc(O)c(c1)Oc1ccc(cc1)CC3N(C)CC2)N(C)CC4 (stereo not given)
inactive: [1] -22.1% | [2] -47.2% | [3] -33.6% | [4] -5.4% | [5] -24.5% | [6] -13%

Cn1ccnc1CCc1ccc(F)cc1F
inactive: [1] -37.2% | [2] -20.8% | [3] -2.75% | [4] -0.15% | [5] -2.2% | [6] -22.2%

O=C1c2ccccc2OCC1CS(=O)(=O)CC1COc2ccccc2C1=O (stereo not given)
inactive: [1] -9.5% | [2] 9.7% | [3] -5.45% | [4] 16.2% | [5] -0.5% | [6] 7.4%

CC(=O)OC1CCC2(C)C(=CCC3C2CCC2(C)/C(=N\NS(=O)(=O)c4ccc(C)cc4)CCC32)C1 (stereo not given)
inactive: [1] 63.7% | [2] 28.6% | [3] 43.3% | [4] -2.05% | [5] 40.3% | [6] 49.5%

O=C(O)C1C=CCC2C(O)C=CC(=O)C12 (stereo not given)
inactive: [1] -5.95% | [2] -31.2% | [3] -1.05% | [4] -2.4% | [5] -11% | [6] -5.9%

O=C(OCc1ccccc1)C1CC1 (tested in a mixture with another compound)
inactive: [1] 12.1% | [2] 14.8% | [3] 15.4% | [4] 6.1% | [5] 20.8% | [6] 25.2%

C/C(=N\NC(=O)C[N+](C)(C)C)c1sc(-c2cccnc2)nc1C
inactive: [1] 5.4% | [2] -26.1% | [3] 6.5% | [4] 20.9% | [5] -4.4% | [6] -4.05%

Cc1ccc(NC(=S)SCc2ccc([N+](=O)[O-])cc2)cc1C
inactive: [1] 16.5% | [2] 14.8% | [3] 8.6% | [4] -8.9% | [5] 12.9% | [6] 2.95%

CCN(CC)CCCC(C)NC(=O)c1ccc2c(c1)C(=O)c1ccccc1C2=O (stereo not given)
inactive: [1] 6% | [2] 19.1% | [3] 16.9% | [4] 36.4% | [5] -17.7% | [6] -33.9%

CCCCCCCCOC(=O)c1cc([N+](=O)[O-])c(Sc2ncnc3nc[nH]c23)c([N+](=O)[O-])c1
inactive: [1] 32% | [2] 30% | [3] 25.9% | [4] 11.8% | [5] 16.1% | [6] 24.2%

O/N=C1\CCn2cccc21
inactive: [1] -12.1% | [2] 15.1% | [3] -18.2% | [4] 0.25% | [5] 19.4% | [6] -11.2%

CCN(CC)CCOC(=O)C(S)(c1ccccc1)C1CCCCC1 (stereo not given)
inactive: [1] 13.8% | [2] -7.3% | [3] 1% | [4] -12.8% | [5] -12.7% | [6] 16.9%

CCOC(=O)OCCOCCOC(=O)OCC
inactive: [1] -2.25% | [2] -14.2% | [3] -30.8% | [4] 19.2% | [5] -2.65% | [6] 25.8%

C[C@]12CCC(=O)C=C1CC[C@@H]1[C@@H]2C(=O)C[C@@]2(C)[C@H]1CC[C@]2(O)C(=O)C=O
inactive: [1] -5% | [2] -1.4% | [3] 13.8% | [4] 16.9% | [5] -10.8% | [6] 2.45%

Nc1ccc(C(=O)NN2C(=O)C(Cl)C2c2cccc(O)c2)cc1 (stereo not given)
inactive: [1] -4.45% | [2] -41.7% | [3] -35.1% | [4] -14.2% | [5] 4.3% | [6] -6.55%

CCOC(=O)C1C(=S)NC(=O)C1C#N (stereo not given)
inactive: [1] 0.3% | [2] -0.05% | [3] 1.35% | [4] 0.75% | [5] 11.3% | [6] -4.7%

O/N=C1/COC(C(F)(F)F)(C(F)(F)F)C1
inactive: [1] -14.3% | [2] -25.4% | [3] -16.9% | [4] -38.2% | [5] -5.7% | [6] -45.5%
